Among all 2,100 compounds or so, about 300 (14%) were called active. About 2% were inconclusive and are not listed.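 The calls were made as follows: active = every replicate test run called active, with the signal falling and half-maximal concentration within twice the top valid dose; inconclusive = the replicate test runs disagree in their calls; inactive = every test run inactive, including effects in the opposite direction.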 A selection follows. Entries with a potency or affinity are not part of this list.

The experiment in a line: reduced cellular PGC1a acetyl-lysine signal – cell-based, cherry-picked samples, dose response (AID 720514).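 Also: actives lower the acetylation signal so they count as inhibitors of PGC1a acetylation.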 The conditions noted are these: U2OS PGC1a acetylation, AlphaLISA, overnight; series mostly up to 19.5 µM. On the technique in general: Alpha assays give light when donor and acceptor beads are brought close together.
For the molecule `CC(=O)Nc1cc(C(=O)OCc2cccc([N+](=O)[O-])c2)ccc1C`, the result was inactive.

Turning to `O=C(Nc1c(F)cccc1F)c1ccc(-n2cncn2)nc1`, the outcome was inactive.

In the case of `CC(C)(C)c1ccc(C(=O)Nc2ccc(C(=O)NCc3cccnc3)cc2)cc1`, the molecule was classed as inactive.

On to `Cc1ccc(C(=O)c2c[nH]c(C(=O)NCc3cccnc3)c2)cc1`, for which the molecule was called inactive.

With `CCO[C@H]1OC(C(=O)N2CCCCCCC2)=C[C@@H](C2CCCCC2)[C@@H]1CCCO`, the outcome was inactive.

With `Cc1cc(=O)oc2cc(OCC(=O)OCC(=O)Nc3ccccc3F)ccc12`, the call was inactive.

`C[C@@H]1CN([C@H](C)CO)C(=O)c2c(c3ccccc3n2C)-c2ccccc2CO[C@@H]1CN(C)C(=O)c1ccccc1`: the outcome was inactive.

For `C[C@@H]1CN([C@@H](C)CO)C(=O)c2c(c3ccccc3n2C)-c2ccccc2CO[C@@H]1CN(C)C(=O)c1ccccc1`, the outcome was inactive.

Consider `CC(C)c1ccc(NC(=O)c2ccc3c(c2)CCN3S(C)(=O)=O)cc1`, for which the result was inactive.

In the case of `COc1ccc(NC(=O)N(C)C[C@H]2OCc3ccccc3-c3c(n(C)c4ccccc34)C(=O)N([C@@H](C)CO)C[C@H]2C)c(OC)c1`, the molecule was classed as inactive.

On to `COc1ccc(-c2cnc3c(c2)C(=O)N([C@H](C)CO)C[C@@H](C)[C@H](CN(C)C(=O)C2CCC2)O3)cc1`, for which the call was inactive.

Turning to `COc1ccc(C#Cc2cnc3c(c2)C(=O)N([C@H](C)CO)C[C@H](C)[C@H](CN(C)S(=O)(=O)c2cccc(F)c2)O3)cc1OC`, the outcome was inactive.

As to `COc1ccc(C#Cc2cnc3c(c2)C(=O)N([C@H](C)CO)C[C@H](C)[C@H](CN(C)S(=O)(=O)c2cccs2)O3)cc1OC`, the outcome was inactive.

On to `O=C(Nc1ccc(-c2noc(-c3cccs3)n2)cc1)c1cccnc1`, for which the molecule was classed as inactive.

`CCOC(=S)SCC(=O)Nc1nc(C)c(C)s1`: the outcome was inactive.

`CC(=O)n1cc([C@@H]2C=C(C(=O)Nc3ccccc3)O[C@H](OCc3ccc(CO)cc3)C2)c2ccccc21`: the call was inactive.

Consider `Cc1cc(C(=O)NNS(=O)(=O)c2ccccc2C(F)(F)F)nn1C(C)(C)C`, for which the call was inactive.

As for `C[C@@H]1CN([C@@H](C)CO)C(=O)c2c(c3ccccc3n2C)-c2ccccc2CO[C@@H]1CN(C)C(=O)Nc1ccccc1C(F)(F)F`, the result was inactive.

`COc1cccc(S(=O)(=O)N(C)C[C@@H]2Oc3cc(C4=CCCC4)ccc3S(=O)(=O)N([C@H](C)CO)C[C@@H]2C)c1`: the call was inactive.

With `O=C(NC(Nc1cc(C(F)(F)F)ccc1Cl)C(=O)c1ccccc1)c1ccccc1` (stereo not drawn), the result was inactive.

In the case of `CCN(CC)CCNC(=O)c1ccc2c(c1NCCO)C(=O)c1ccccc1C2=O`, the molecule was classed as inactive.

Take `CCCCn1c(CN(Cc2ccccc2)Cc2ccccc2)nc2c1c(=O)n(C)c(=O)n2C`: the outcome was inactive.

Turning to `CN1Cc2c(N3CCOCC3)nc3sc(C(=O)c4ccc(Br)cc4)c(N)c3c2CC1(C)C`, the molecule was classed as inactive.

`O=C(c1ccccc1)C(O)(Cc1ccccc1)c1ccccc1` (stereo not drawn): the result was inactive.

Take `COc1ccc(S(=O)(=O)N2CCOCC2)cc1NC(=O)CCNC(=O)c1ccc([N+](=O)[O-])cc1`: the molecule was called inactive.

As for `CC1CCN(S(=O)(=O)c2ccc(NC(=O)c3ccccc3F)cc2)CC1`, the result was inactive.

`CCOC(=O)C1=CC[C@@H](c2ccc(OC)cc2)N(S(=O)(=O)c2ccc(C)cc2)[C@H]1CC`: the molecule was classed as inactive.

Take `CN(C(=O)C1CC1)C1CCS(=O)(=O)C1` (stereo not drawn): the call was inactive.

`CCOc1ccccc1NC(=O)CSc1cn[nH]n1`: the molecule was classed as inactive.

Consider `O=S1(=O)CCOC[C@H](CC2CCCCC2)N1Cc1ccc(F)cc1`, for which the molecule was called inactive.

On to `COc1ccc([C@H]2/C=C\CN(S(=O)(=O)/C=C/c3ccccc3)[C@@H](C)C(=O)N2Cc2ccc(F)cc2)cc1`, for which the result was inactive.

On to `Cc1ccc(CN(CC(O)COc2cccc3[nH]cc(C)c23)C(C)(C)C)cc1` (stereo not drawn), for which the molecule was classed as inactive.

Regarding `C#CCN1[C@H](/C=C/C2CC2)[C@H](Cc2ccccc2)OC(=O)[C@@H]1[C@@H]1N[C@@H](C(=O)OC)C(C)(C)S1`, the molecule was called inactive.

For the molecule `CCCN(CCC)CCNC(=O)c1cc2c(=O)n(CC)c3ccccc3c2s1`, the molecule was called inactive.

With `COc1ccc(S(=O)(=O)N2CCOCC2)cc1NC(=O)CCNC(=O)c1ccc(Cl)cc1`, the molecule was classed as inactive.

As to `C[C@@H]1CN([C@@H](C)CO)C(=O)c2cc(C#CC3CCCC3)cnc2O[C@H]1CN(C)C(=O)Nc1ccccc1`, the call was inactive.

Turning to `Cc1ccccc1-c1ccc2c(c1)O[C@H](CN(C)Cc1ccncc1)[C@@H](C)CN([C@@H](C)CO)S2(=O)=O`, the result was inactive.

`C[C@H](CO)N1C[C@H](C)[C@H](CN(C)Cc2ccc(C(=O)O)cc2)Oc2ncc(-c3ccccc3)cc2C1=O`: the result was inactive.

As to `C[C@H]1CN([C@@H](C)CO)C(=O)c2cc(/C=C/c3ccccc3)cnc2O[C@H]1CN(C)C(=O)CN(C)C`, the molecule was classed as inactive.

`COc1ccc(S(=O)(=O)N(C)C[C@H]2Oc3cc(C4=CCCC4)ccc3S(=O)(=O)N([C@H](C)CO)C[C@@H]2C)cc1`: the molecule was classed as inactive.

For the molecule `CC(C)C#Cc1cnc2c(c1)C(=O)N([C@@H](C)CO)C[C@@H](C)[C@@H](CN(C)C(=O)c1ccccn1)O2`, the molecule was classed as inactive.

With `COc1ccc(C)cc1NS(=O)(=O)c1ccc(NC(=O)CN(c2cc([N+](=O)[O-])ccc2C)S(C)(=O)=O)cc1`, the molecule was classed as inactive.

Regarding `CCOC(=O)CCc1c(C)c2ccc(O)cc2oc1=O`, the molecule was called inactive.

With `OCc1ccc2c(c1)c(-c1ccc3c(c1)OCCO3)c(-c1ccccc1)n2-c1ccccc1`, the molecule was classed as inactive.

Take `CCCCCOC(=O)Cc1c(O)c2ccccc2n(C)c1=O`: the call was inactive.

In the case of `CC(OC(=O)C1CCCC1)C(=O)Nc1ccc(C(N)=O)cc1` (stereo not drawn), the outcome was inactive.

In the case of `CCCCN(CC)CCCNC(=O)c1cc2c(=O)n(CC)c3ccccc3c2s1`, the outcome was inactive.

In the case of `C[C@@H]1CN([C@@H](C)CO)C(=O)c2cc(/C=C/c3ccccc3)cnc2O[C@@H]1CN(C)Cc1cccnc1`, the molecule was classed as inactive.

Turning to `C[C@@H]1CN([C@@H](C)CO)C(=O)CCCn2nncc2CO[C@H]1CN(C)CC1CCCCC1`, the outcome was inactive.

In the case of `CC(C)CC#Cc1ccc2c(c1)O[C@H](CN(C)Cc1ccccc1)[C@H](C)CN([C@@H](C)CO)S2(=O)=O`, the outcome was inactive.

In the case of `C[C@H](CO)N1C[C@H](C)[C@@H](CN(C)Cc2ccc3c(c2)OCO3)Oc2cc(Br)ccc2S1(=O)=O`, the molecule was called inactive.

In the case of `COc1ccccc1/C=C1\SC(=S)N(CCC(=O)NCCCn2ccnc2)C1=O`, the molecule was classed as inactive.

With `COc1cccc(NC(=O)N(C)C[C@H]2OCc3ccccc3-c3c(n(C)c4ccccc34)C(=O)N([C@@H](C)CO)C[C@@H]2C)c1`, the call was inactive.

For the origin of these results see PubChem BioAssay AID720514 (Broad Institute, 2013).
